Source: PubChem BioAssay (NCI)
About 83,000 compounds went through this panel and 20% of them were active in at least one assay; those are over-represented in the sample as a whole.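 Note: values are percent growth. 100 is the growth of untreated cells, values between 100 and 0 indicate rising inhibition; between -100 and 0 indicates cell death.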 Values without a mark were called inactive. Activity calls are given as the source filed them. Rule for the calls: active = growth percent below 10; inactive = the rest.

What was measured:
Assay in all cases: NCI-60 one-dose screen, 48 h (100 = growth as untreated, 0 = no growth, -100 = all killed)
Details in all cases: 10 µM unless noted
HCT-15 colon = system: HCT-15 colon
HT29 colon = system: HT29 colon
SNB-75 CNS = system: SNB-75 CNS
SNB-19 CNS = system: SNB-19 CNS
U251 CNS = system: U251 CNS
PC-3 prostate = system: PC-3 prostate
SK-MEL-5 melanoma = system: SK-MEL-5 melanoma
UACC-62 melanoma = system: UACC-62 melanoma
LOX IMVI melanoma = system: LOX IMVI melanoma
SK-MEL-28 melanoma = system: SK-MEL-28 melanoma
SK-MEL-2 melanoma = system: SK-MEL-2 melanoma
SN12C renal = system: SN12C renal
UO-31 renal = system: UO-31 renal
TK-10 renal = system: TK-10 renal
ACHN renal = system: ACHN renal
CAKI-1 renal = system: CAKI-1 renal
A498 renal = system: A498 renal
CCRF-CEM leukemia = system: CCRF-CEM leukemia
MOLT-4 leukemia = system: MOLT-4 leukemia
EKVX NSCLC = system: EKVX NSCLC

Row | SMILES | growth (HCT-15 colon) [%] | growth (HT29 colon) | growth (SNB-75 CNS) | growth (SNB-19 CNS) [%] | growth (U251 CNS) [%] | growth (PC-3 prostate) [%] | growth (SK-MEL-5 melanoma) | growth (UACC-62 melanoma) | growth (LOX IMVI melanoma) | growth (SK-MEL-28 melanoma) [%] | growth (SK-MEL-2 melanoma) [%] | growth (SN12C renal) [%] | growth (UO-31 renal) | growth (TK-10 renal) [%] | growth (ACHN renal) [%] | growth (CAKI-1 renal) [%] | growth (A498 renal) [%] | growth (CCRF-CEM leukemia) | growth (MOLT-4 leukemia) | growth (EKVX NSCLC) [%]
1 | Cc1ccc(Nc2cccc3ccccc23)cc1 | 79.1 | 83.9% | 79.7% | 90.3 | 90.8 | 73.9 | 96.1% | 85.4% | 79.9% | 98.5 | 93.3 | 96.6 | 45.5% | 59.7 | 84.8 | 63.3 | 83.3 | 84.8% | 77.3% | –
2 | CCOC(=O)Nc1ccc2nc(N3CCCCCC3)sc2c1 | 24.7 | 6.49% (active) | -8.82% (active) | 33.6 | 22.8 | 25 | 11.5% | 26% | 44.4% | 42.6 | – | 44.2 | 39.2% | 51.1 | 61.9 | 27.2 | 54.7 | 16.7% | – | 59.9
3 | COc1ccc(/C=N/NC(N)=S)c(OC)n1 | 86.9 | 93.4% | 79.5% | 102 | 95.8 | 105 | 93.1% | 96.8% | 102% | 98.5 | 94 | 98.5 | 95.2% | 112 | 100 | 113 | 99.1 | – | 90.8% | –
4 | Cc1cc([N+](=O)[O-])c(C)cc1N | 105 | 92.1% | 86.7% | 108 | 103 | 88.6 | 98.4% | 95.5% | 100% | 103 | – | 106 | 77.6% | 102 | 103 | 92.8 | 87.2 | 106% | 101% | 101
5 | O=C1c2cccc3cccc(c23)C(=O)N1CCCCCCCCCCN1C(=O)c2cccc3cccc(c23)C1=O | 102 | 106% | 80.8% | 104 | 100 | 103 | 102% | 99.8% | 102% | 109 | – | 100 | 99.4% | 121 | 96.2 | 98 | 105 | – | 107% | –
6 | CCN1C(=O)N(CC)C2C1NC(=O)N2/N=C/C=C/c1ccccc1 (stereo not drawn) | 26.9 | 14.6% | 30.8% | 47.3 | 38.8 | 34.6 | 18% | 20.6% | 32.9% | 53.2 | – | 61.3 | 57.6% | 69.3 | 48.1 | 47.2 | 25.2 | 19.1% | 43.7% | 53.8
7 | C#CCO[C@H]1CC[C@H](OCC#C)[C@@H]2[C@H]1[C@H]1C[C@@H]3[C@@]4(C)CCC[C@@](C)(C(=O)OC)[C@@H]4CC[C@@]23C=C1C(C)C | 91.8 | 53.6% | 94.7% | 96.1 | – | 44.8 | 87.6% | 74.6% | -64.5% (active) | 102 | 85 | 86.3 | 50.5% | 93.7 | 92.6 | 59.3 | 108 | -52.9% (active) | 56.2% | 74.4
8 | CCN(CC)c1ccc(/C=N/NC(=O)c2ccc(S(C)(=O)=O)cc2)c(O)c1 | 28.5 | 21.8% | 55.2% | 32 | – | 49.2 | -2.99% (active) | -18.5% (active) | 9.68% (active) | 27.2 | 19.5 | 31.2 | -1.73% (active) | 30.5 | 17.1 | 20.4 | 45.3 | 6.94% (active) | 2.7% (active) | 15.5
